Screens deposited in PubChem by several laboratories.
CYP2C19 activ: activators of human cytochrome P450 2C19. P33261. 96,000 tested, under 10 active. AID 1025. recombinant CYP2C19, luciferin-H EGE luminescence; active compounds read high; 0 = fully inhibited enzyme, 1 = untreated enzyme. activation factor at 5 µM;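 active = activation factor of at least 2 at 5 µM in the primary screen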;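 also: 0 = wells with 2.5 mM tranylcypromine and 1 = vehicle-only wells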
CYP2C19 inh: inhibitors of human CYP2C19; P33261; CYP2C19 Supersomes, luciferin-H EGE luminescence, 30 min; inhibition, % at 5 µM; hit rate 21% among 96,000; AID 778;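 active = CYP2C19 inhibition above a set limit at 5 µM in the primary screen, cut at about 50% in these data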;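 also: plate controls were negative control wells for no effect and 2.5 mM tranylcypromine positive control for full effect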
CYP2C9 activ: activators of human CYP2C9. P11712. recombinant CYP2C9, luciferin-H conversion, luminescence; active compounds read high; factor 1 = untreated enzyme, 0 = blocked. activation factor at 5 µM. hit rate 1.4% among 96,000. AID 1024;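 active = activation factor of 2 or more for CYP2C9 at a 5 µM dose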;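 also: 0 = sulfaphenazole-blocked wells and 1 = vehicle-only wells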
Target sequence (P11712 whole entry, looked up): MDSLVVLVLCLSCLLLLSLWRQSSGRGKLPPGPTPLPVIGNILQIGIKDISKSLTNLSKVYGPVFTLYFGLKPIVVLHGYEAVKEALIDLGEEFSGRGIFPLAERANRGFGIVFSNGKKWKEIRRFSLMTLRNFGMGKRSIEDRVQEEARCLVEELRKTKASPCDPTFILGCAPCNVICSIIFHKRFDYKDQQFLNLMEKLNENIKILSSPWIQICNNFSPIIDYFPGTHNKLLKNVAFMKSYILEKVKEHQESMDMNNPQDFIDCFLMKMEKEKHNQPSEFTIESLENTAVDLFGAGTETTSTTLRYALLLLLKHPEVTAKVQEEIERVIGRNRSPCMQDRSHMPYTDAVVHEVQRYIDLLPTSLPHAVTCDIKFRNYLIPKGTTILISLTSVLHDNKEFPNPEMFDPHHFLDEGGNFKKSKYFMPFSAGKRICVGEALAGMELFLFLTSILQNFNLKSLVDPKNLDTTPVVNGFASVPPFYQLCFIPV
Measles CPE: protection of cells from measles virus | Measles virus-infected cells, CPE protection, absorbance | hit rate 1.5% among 140,000 | AID 841 | protection (pct of control), % at 4 µM; in the data active = protection mostly above about 24%, no sharp cut-off; inactive = mostly below about 26%
CYP2C9 inhib: human CYP2C9 inhibition; inhibition, % at 5 µM; CYP2C9 Supersomes, luciferin-H conversion, luminescence; hit rate 20% among 96,000; P11712; AID 777;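 active = blocking of liver enzyme CYP2C9 beyond about 50% at 5 µM, limit read from the data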
Active calls of the source: *. Compounds with a hit are over-represented: about 22% of the library has one in this group of screens.

Cc1ccc(S(=O)(=O)N2CCOCC2)cc1C(=O)N1c2ccccc2Sc2ccccc21 was read as CYP2C19 activ 0.9, CYP2C19 inh 14.3, CYP2C9 activ 0.4, Measles CPE 9.5 and CYP2C9 inhib 61.3*.
`O=C(N/N=C/c1cccc(Oc2ccccc2)c1)c1ccccc1Br` gave CYP2C19 activ 0.7, CYP2C19 inh 30.0, CYP2C9 activ 0.4, Measles CPE 1.4 and CYP2C9 inhib 62.6*.
Screening COc1cc(CC(=O)NNC(=O)c2cc(C)oc2C)cc(OC)c1OC returned Measles CPE 10.5.
For S=C(Nc1ccc2nsnc2c1)NC1CCCCC1 the results were Measles CPE 30.2*.
`CCN(CCCNC(=O)CCc1nc(-c2ccc(C)cc2)no1)c1cccc(C)c1` gave CYP2C19 activ 0.7, CYP2C19 inh 34.0, CYP2C9 activ 0.5, Measles CPE 37.3 and CYP2C9 inhib 52.3*.
CCC(Sc1nc2ccccc2c(=O)n1CCN1CCOCC1)C(=O)NCc1cccnc1 (configuration not stated) was read as CYP2C19 activ 0.6, CYP2C19 inh 39.1, CYP2C9 activ 0.2, Measles CPE 3.5 and CYP2C9 inhib 77.9*.
Screening Cc1cc(C(=O)N2CCN(c3ccccc3)CC2)c(C)o1 returned CYP2C19 activ 0.6, CYP2C19 inh 38.5, CYP2C9 activ 1, Measles CPE 5.0 and CYP2C9 inhib -4.8.
Cc1n[nH]c(C)c1S(=O)(=O)N1CCC(C(=O)N2CCn3c2nc2ccccc23)CC1 was read as CYP2C19 activ 0.3, CYP2C19 inh 66.0*, CYP2C9 activ 0.6, Measles CPE 5.6 and CYP2C9 inhib 42.5.
`COc1ccc(C(=O)C2CN(c3ccccc3)CC2c2ccc(Cl)cc2)cc1` (configuration not stated) gave CYP2C19 activ 0.5, CYP2C19 inh 47.4, CYP2C9 activ 0.4, Measles CPE 4.5 and CYP2C9 inhib 63.1*.
For Cc1cccc(N(CC(=O)Nc2c(C)n(C)n(-c3ccccc3)c2=O)S(C)(=O)=O)c1C the results were CYP2C19 activ 0.1, CYP2C19 inh 90.8*, CYP2C9 activ 0.9, Measles CPE 0.3 and CYP2C9 inhib 12.2.
CCS(=O)(=O)N1CCN(Cc2nc3ccccc3c(=O)[nH]2)CC1 was read as CYP2C19 activ 1, CYP2C19 inh 3.2, CYP2C9 activ 0.9, Measles CPE 12.7 and CYP2C9 inhib 6.2.
CCCCc1oc2c(c(=O)c1C)C(=O)CC(c1ccccc1)C2 (configuration not stated) was read as CYP2C19 activ 0, CYP2C19 inh 100.3*, CYP2C9 activ 0.2, Measles CPE 7.5 and CYP2C9 inhib 78.0*.
For O=C(CSc1ncnc2c1cnn2-c1ccccc1)Nc1ccc2c(c1)OCO2 the results were CYP2C19 activ 0.7, CYP2C19 inh 27.5, CYP2C9 activ 0.4, Measles CPE 12.1 and CYP2C9 inhib 63.4*.
For COCCNC(=O)CS(=O)(=O)Cc1nc(-c2ccc(C)cc2)oc1C the results were CYP2C19 activ 0.8, CYP2C19 inh 19.6, CYP2C9 activ 0.7, Measles CPE 8.5 and CYP2C9 inhib 25.4.
COc1cccc(NC(=O)COc2c(F)c(F)c(C(F)(F)F)c(F)c2F)c1 was read as Measles CPE 5.2.
`CC1=CC2=NC(=O)/C(=C\c3cccn3CCOc3cc(C)cc(C)c3)C(=N)N2O1` gave Measles CPE 0.6.
`COC(=O)NCC1(C)CC(NC(=O)OC)CC(C)(C)C1` (configuration not stated) gave CYP2C19 activ 0.2, CYP2C19 inh 76.9*, CYP2C9 activ 1.2, Measles CPE 4.0 and CYP2C9 inhib -17.0.
CC(=O)C1=C(C)NC(SCC(N)=O)=C(C#N)C1C (configuration not stated) was read as CYP2C19 activ 1.3, CYP2C19 inh -25.8, CYP2C9 activ 1.3, Measles CPE 4.3 and CYP2C9 inhib -30.6.
For CCCCN1C(=O)c2ccc(C(=O)Nc3c(N)n(CCCC)c(=O)n(C)c3=O)cc2C1=O the results were CYP2C19 activ 0.9, CYP2C19 inh 8.5, CYP2C9 activ 0.4, Measles CPE 33.3 and CYP2C9 inhib 56.5*.
For CN(C1CCS(=O)(=O)C1)S(=O)C12CC3CC(CC(C3)C1)C2 (configuration not stated) the results were Measles CPE 9.2.
COc1ccccc1CNc1ccc(N2CCCCC2)cc1 was read as CYP2C19 activ 0.2, CYP2C19 inh 76.8*, CYP2C9 activ 0.8, Measles CPE 7.2 and CYP2C9 inhib 24.0.
`Cc1ccc(C)c(N(C)S(=O)(=O)c2cccc3nsnc23)c1` gave CYP2C19 activ 0.6, CYP2C19 inh 43.6, CYP2C9 activ 2.3*, Measles CPE 1.7 and CYP2C9 inhib -131.8.
O=C(c1noc2c1CCCC2)N1CCN(c2ccc(F)cc2)CC1 was read as CYP2C19 activ 1, CYP2C19 inh 2.4, CYP2C9 activ 1, Measles CPE 5.4 and CYP2C9 inhib 0.6.
For Cc1nc(-c2ccccn2)sc1C(=O)Nc1ccc(Cl)c(Cl)c1 the results were CYP2C19 activ 0.9, CYP2C19 inh 10.3, CYP2C9 activ 0.6, Measles CPE 11.7 and CYP2C9 inhib 41.3.
Screening CCCOC(=O)c1ccc(NC(=O)CCOc2ccccc2)cc1 returned CYP2C19 activ 0.5, CYP2C19 inh 46.2, CYP2C9 activ 0.3, Measles CPE 10.6 and CYP2C9 inhib 68.4*.
`COc1ccc(N2C(=O)CC(NCc3ccncc3)C2=O)cc1` (configuration not stated) gave Measles CPE 44.5*.
`COc1ccc(NC(=O)C2CCC(=O)N2S(=O)(=O)c2ccc(C)cc2)c(OC)c1` (configuration not stated) gave CYP2C19 activ 0.9, CYP2C19 inh 13.3, CYP2C9 activ 1.7, Measles CPE 26.4 and CYP2C9 inhib -66.9.
Screening Cc1noc(C)c1C(=O)N1CCN(C(=O)c2sc3cc(Cl)ccc3c2Cl)CC1 returned CYP2C19 activ 0.6, CYP2C19 inh 35.2, CYP2C9 activ 0.6, Measles CPE 6.3 and CYP2C9 inhib 43.1.
CCc1ccc(C(=O)CC2(O)C(=O)N(CN3CCOCC3)c3ccccc32)cc1 (configuration not stated) was read as CYP2C19 activ 0.7, CYP2C19 inh 25.4, CYP2C9 activ 1.1, Measles CPE 0.4 and CYP2C9 inhib -6.7.
Cc1ccccc1NC(c1cccc(Cl)c1)c1nnnn1C1CCCCC1 (configuration not stated) was read as Measles CPE 27.0.
For CC(C)(C)SCCNS(=O)(=O)c1ccc2ccccc2c1 the results were CYP2C19 activ 0.1, CYP2C19 inh 86.5*, CYP2C9 activ 2.7*, Measles CPE 12.8 and CYP2C9 inhib -166.4.
`CCOc1ccc(OCC)c(NC(=O)C2CCN(c3nn4c(=O)cc(C)nc4s3)CC2)c1` gave CYP2C19 activ 0.8, CYP2C19 inh 22.7, CYP2C9 activ 0.7, Measles CPE 10.3 and CYP2C9 inhib 25.1.
COc1ccccc1N(C)S(=O)(=O)c1ccc(C(=O)N(CC(N)=O)C(C)C)cc1 was read as CYP2C19 activ 1.1, CYP2C19 inh -10.6, CYP2C9 activ 1, Measles CPE 18.2 and CYP2C9 inhib -0.4.
